PubChem BioAssay (NCI)
The panel holds about 83,000 compounds, 20% with a hit somewhere; the sample as a whole holds those more often.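 Values shown are percent growth following 48 h exposure of cells in 96-well plates to a single concentration of compound; below 10 was considered active.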 Unmarked numbers belong to inactive results. Active and inactive are the calls of the source.

Columns and labels:
Assay in all cases: NCI-60 one-dose screen, 48 h (100 = growth as untreated, 0 = no growth, -100 = all killed)
Details in all cases: 10 µM unless noted
DU-145 prostate = tested on: DU-145 prostate
K-562 leukemia = tested on: K-562 leukemia
MALME-3M melanoma = tested on: MALME-3M melanoma
MDA-MB-231 breast = tested on: MDA-MB-231 breast
RXF 393 renal = tested on: RXF 393 renal
SF-268 CNS = tested on: SF-268 CNS
SF-295 CNS = tested on: SF-295 CNS
SF-539 CNS = tested on: SF-539 CNS
UACC-257 melanoma = tested on: UACC-257 melanoma
M14 melanoma = tested on: M14 melanoma
HCT-15 colon = tested on: HCT-15 colon
HT29 colon = tested on: HT29 colon
SNB-75 CNS = tested on: SNB-75 CNS
SNB-19 CNS = tested on: SNB-19 CNS
U251 CNS = tested on: U251 CNS
PC-3 prostate = tested on: PC-3 prostate
SK-MEL-5 melanoma = tested on: SK-MEL-5 melanoma
UACC-62 melanoma = tested on: UACC-62 melanoma
LOX IMVI melanoma = tested on: LOX IMVI melanoma
SK-MEL-28 melanoma = tested on: SK-MEL-28 melanoma

`CCSc1oc(C)nc1[P+](c1ccccc1)(c1ccccc1)c1ccccc1` gave a growth (DU-145 prostate) of 29.5%, a growth (K-562 leukemia) of 19.8% and a growth (MALME-3M melanoma) of 31.1%. The growth (MDA-MB-231 breast) was 49.1%, the growth (RXF 393 renal) was 50.9% and the growth (SF-268 CNS) was 25%. It also gave a growth (SF-295 CNS) of 35.1%, a growth (SF-539 CNS) of 59.1% and a growth (UACC-257 melanoma) of 11.8%. The growth (M14 melanoma) was 33.1%, the growth (HCT-15 colon) was 92.1% and the growth (HT29 colon) was 16.7%. It also gave a growth (SNB-75 CNS) of 35.1%, a growth (SNB-19 CNS) of 19.3% and a growth (U251 CNS) of 20.2%. The growth (PC-3 prostate) was 19.6%, the growth (SK-MEL-5 melanoma) was 1.8% (active) and the growth (UACC-62 melanoma) was 28.7%. The growth (LOX IMVI melanoma) was 25.7% and the growth (SK-MEL-28 melanoma) was 65.5%.

Compound `O=C(Cc1ccccc1)Nc1cccc(N=Cc2ccccc2O)c1` has a growth (DU-145 prostate) of 93.1%, a growth (K-562 leukemia) of 98.7% and a growth (MALME-3M melanoma) of 106%. It also gave a growth (MDA-MB-231 breast) of 114%, a growth (RXF 393 renal) of 111% and a growth (SF-268 CNS) of 84%. The growth (SF-295 CNS) was 100%, the growth (SF-539 CNS) was 101% and the growth (UACC-257 melanoma) was 105%. For the same compound, the growth (M14 melanoma) was 107%, the growth (HCT-15 colon) was 102% and the growth (HT29 colon) was 113%. It also gave a growth (SNB-75 CNS) of 73.8%, a growth (SNB-19 CNS) of 99.2% and a growth (U251 CNS) of 94.3%. It also gave a growth (PC-3 prostate) of 93.4%, a growth (SK-MEL-5 melanoma) of 106% and a growth (UACC-62 melanoma) of 101%. It also gave a growth (LOX IMVI melanoma) of 100% and a growth (SK-MEL-28 melanoma) of 111%.

With `C=C1C(=O)O[C@H]2[C@H]1CC/C(COC(=O)c1ccc(C(=O)O)s1)=C\CC[C@@]1(C)O[C@@H]21` the growth (DU-145 prostate) was 18.6%, the growth (K-562 leukemia) was 3.11% (active) and the growth (MALME-3M melanoma) was 3.09% (active). The growth (MDA-MB-231 breast) was -3.52% (active), the growth (RXF 393 renal) was -56% (active) and the growth (SF-268 CNS) was 24.2%. For the same compound, the growth (SF-295 CNS) was 81%, the growth (SF-539 CNS) was -25.7% (active) and the growth (UACC-257 melanoma) was 52.7%. The growth (M14 melanoma) was 23.1%, the growth (HCT-15 colon) was 4.14% (active) and the growth (HT29 colon) was 7.91% (active). It also gave a growth (SNB-75 CNS) of 71.2%, a growth (SNB-19 CNS) of 48% and a growth (U251 CNS) of 22.4%. The growth (PC-3 prostate) was 18.1%, the growth (SK-MEL-5 melanoma) was 91.4% and the growth (UACC-62 melanoma) was 3.21% (active). The growth (LOX IMVI melanoma) was -55.2% (active) and the growth (SK-MEL-28 melanoma) was 11.7%.

With `Cc1ncc(C(=O)Nc2ccc(CN3CCN(C)CC3)c(C(F)(F)F)c2)cc1C#Cc1cnc(N)c2ncccc12` the growth (DU-145 prostate) was 34%, the growth (K-562 leukemia) was -59.5% (active) and the growth (MALME-3M melanoma) was -79% (active). For the same compound, the growth (MDA-MB-231 breast) was -78.9% (active), the growth (RXF 393 renal) was -18.9% (active) and the growth (SF-268 CNS) was 29.8%. It also gave a growth (SF-295 CNS) of 48.8%, a growth (SF-539 CNS) of 29.8% and a growth (UACC-257 melanoma) of 30.6%. For the same compound, the growth (M14 melanoma) was -79.9% (active), the growth (HCT-15 colon) was 20% and the growth (HT29 colon) was -13.8% (active). It also gave a growth (SNB-75 CNS) of 50.9%, a growth (SNB-19 CNS) of 81% and a growth (U251 CNS) of 45.7%. The growth (PC-3 prostate) was 5.19% (active), the growth (SK-MEL-5 melanoma) was -59.3% (active) and the growth (UACC-62 melanoma) was 7.13% (active). The growth (LOX IMVI melanoma) was -3.58% (active) and the growth (SK-MEL-28 melanoma) was -77.4% (active).

For `CCN(CC)c1ccc(/C=N/NC(=O)Cc2ccc(Nc3ccnc(C(F)(F)F)c3)cc2)c(O)c1`, the growth (DU-145 prostate) was 18.3%, the growth (K-562 leukemia) was 23.1% and the growth (MALME-3M melanoma) was 15.5%. The growth (MDA-MB-231 breast) was 43%, the growth (RXF 393 renal) was 45.8% and the growth (SF-268 CNS) was 18%. It also gave a growth (SF-295 CNS) of 17.9%, a growth (SF-539 CNS) of 17.1% and a growth (UACC-257 melanoma) of 37.4%. The growth (M14 melanoma) was -18.3% (active), the growth (HCT-15 colon) was 33.2% and the growth (HT29 colon) was 33.1%. The growth (SNB-75 CNS) was 5.89% (active), the growth (SNB-19 CNS) was 30.9% and the growth (U251 CNS) was 25.7%. For the same compound, the growth (PC-3 prostate) was 53.3%, the growth (SK-MEL-5 melanoma) was 27.1% and the growth (UACC-62 melanoma) was 20.6%. For the same compound, the growth (LOX IMVI melanoma) was 6.64% (active) and the growth (SK-MEL-28 melanoma) was 31.7%.

Compound `Cc1ccccc1Nc1cc(O)c2c(=O)cc(-c3ccccc3)oc2c1` has a growth (DU-145 prostate) of 26.8%, a growth (K-562 leukemia) of 10.2% and a growth (MALME-3M melanoma) of 47.9%. It also gave a growth (MDA-MB-231 breast) of 50.7%, a growth (RXF 393 renal) of 28% and a growth (SF-268 CNS) of 61.5%. The growth (SF-295 CNS) was 27.1%, the growth (SF-539 CNS) was 23.1% and the growth (UACC-257 melanoma) was 80.6%. It also gave a growth (M14 melanoma) of 24.6%, a growth (HCT-15 colon) of 17.6% and a growth (HT29 colon) of 69.9%. For the same compound, the growth (SNB-75 CNS) was -5.66% (active), the growth (SNB-19 CNS) was 32.6% and the growth (U251 CNS) was 36.2%. The growth (PC-3 prostate) was 40.6%, the growth (SK-MEL-5 melanoma) was 23.5% and the growth (UACC-62 melanoma) was 43.4%. It also gave a growth (LOX IMVI melanoma) of 30.9% and a growth (SK-MEL-28 melanoma) of 51.1%.

In the case of `O=C(Nc1ccccc1N1CCCC1=O)c1oc2ccc(F)cc2c1-c1cnn(-c2ccccc2)c1`, the growth (DU-145 prostate) is reported as 68.8% [50 µM], the growth (K-562 leukemia) is reported as 42.9% [50 µM] and the growth (MALME-3M melanoma) is reported as 28.8% [50 µM]. The growth (MDA-MB-231 breast) was 21.7% [50 µM], the growth (RXF 393 renal) was 25.8% [50 µM] and the growth (SF-268 CNS) was 40.1% [50 µM]. It also gave a growth (SF-295 CNS) of 43.5% [50 µM], a growth (SF-539 CNS) of 30.8% [50 µM] and a growth (UACC-257 melanoma) of 69.9% [50 µM]. The growth (M14 melanoma) was 77.7% [50 µM], the growth (HCT-15 colon) was 44.9% [50 µM] and the growth (HT29 colon) was 62.2% [50 µM]. It also gave a growth (SNB-75 CNS) of 14.8% [50 µM], a growth (SNB-19 CNS) of 54.5% [50 µM] and a growth (U251 CNS) of 62.8% [50 µM]. For the same compound, the growth (PC-3 prostate) was 39.7% [50 µM], the growth (SK-MEL-5 melanoma) was 10.6% [50 µM] and the growth (UACC-62 melanoma) was 46.1% [50 µM]. It also gave a growth (LOX IMVI melanoma) of 42.2% [50 µM] and a growth (SK-MEL-28 melanoma) of 72% [50 µM].

For `COc1ccc(/C=C(/c2ccccc2)[N+](=O)[O-])c(OC)c1`, the growth (DU-145 prostate) was 38.6%, the growth (K-562 leukemia) was 6.07% (active) and the growth (MALME-3M melanoma) was -27% (active). For the same compound, the growth (MDA-MB-231 breast) was 12.1%, the growth (RXF 393 renal) was -67.8% (active) and the growth (SF-268 CNS) was 14.3%. The growth (SF-295 CNS) was 9.19% (active), the growth (SF-539 CNS) was -48.5% (active) and the growth (UACC-257 melanoma) was 10.4%. The growth (M14 melanoma) was 5.14% (active), the growth (HCT-15 colon) was -36.4% (active) and the growth (HT29 colon) was -19.2% (active). For the same compound, the growth (SNB-75 CNS) was 53.3%, the growth (SNB-19 CNS) was -9.71% (active) and the growth (U251 CNS) was -59.8% (active). The growth (PC-3 prostate) was -20.6% (active), the growth (SK-MEL-5 melanoma) was -25% (active) and the growth (UACC-62 melanoma) was -53.9% (active). The growth (LOX IMVI melanoma) was -83.5% (active) and the growth (SK-MEL-28 melanoma) was -25.3% (active).
